# In the library only some 2.2% were active in any assay of this set; here they are far more common.
# aSyn rescue = inhibitors of alpha-synuclein toxicity in yeast; hit rate 0.14% among 370,000; AID 652106; Potency, µM (top dose mostly 46.1 µM), without a hit: top-dose growth rescue (activation), hits mostly activators; Yeast expressing alpha-synuclein, growth rescue, BacTiter-Glo, 24 h; note: % of control where 0% means no effect; nearly all actives have a fitted effect of over 65% in size
#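 Screening used galactose-induced yeast with toxic alpha-synuclein levels, exposed to compound for 24 hr at 30 deg C. Cell growth, read with BacTiter-Glo luminescence, gave the measured signal.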
# Abeta rescue = compounds reversing amyloid beta toxicity in yeast | yeast expressing A-beta42, growth rescue, OD600, 48 h; response scale: 0% DMSO, 100% iron-clioquinol control | Potency, µM (highest dose often 46.1 µM), most hits filed as activators | hit rate 0.063% among 410,000 | AID 1347071; note: nearly all actives have a fitted effect of over 55% in size
#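 Growth rescue measured by 600 nm absorbance after 48 h yeast culture at 30 C with compound. Values normalized between DMSO and an equimolar ferric chloride plus clioquinol control.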
# Mito fusion yeast = blocks mitochondrial division or promotes mitochondrial fusion; AID 485298; hit rate 0.23% among 320,000; S. cerevisiae fusion-defective mutant growth rescue, CellTiterGlo 48 h; Potency, µM (top dose mostly 46.1 µM), for inactives: at the highest dose growth rescue (activation), hits mostly activators; note: % of control where 0% means no effect; nearly all actives have a fitted effect of over 45% in size
#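 Luminescent cell viability in 1536-well qHTS format served as the measure of rescued growth in ts fusion-mutant S. cerevisiae cultured on non-fermentable YPEG for 48 hours at 37C.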
# FUS yeast rescue = FUS proteinopathy suppression in yeast; S. cerevisiae FUS-expressing, growth rescue, OD600, 24 h; Potency, µM (top dose mostly 76.6 µM), hits mostly activators; hit rate 0.24% among 390,000; AID 1347120;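 note: plate controls were DMSO vehicle for no effect and reference control for full effect; nearly all actives have a fitted effect of over 55% in size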
#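 S. cerevisiae expressing FUS from galactose induction served as the toxicity model. Growth after 24hr at 30C, read as absorbance at 600 nm, indicates suppression of toxicity; compounds dosed at several concentrations.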
# TDP43 rescue = inhibitors of TDP-43 toxicity in yeast; hit rate 1.8% among 410,000; AID 652104; Potency, µM (highest dose often 46.1 µM), without a hit: at the top dose growth rescue (activation), most hits filed as activators; TDP-43 expressing yeast growth rescue, BacTiter-Glo, 24 h; note: % of control where 0% means no effect; nearly all actives have a fitted effect of over 50% in size
#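 Growth rescue of TDP-43-toxic yeast measured as ATP luminescence (BacTiter-Glo). Cells grown to mid-log in raffinose, induced in galactose at OD600=0.02, exposed to compound 24 hr at 30 deg C.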
# * = called active by the depositor; i = inactive; ? = inconclusive; nt = no result shown; ! = not confirmed by another sample; [ ] = another dose, or the depositor's remark. Calls come from the whole dose curve; as a rule, active = well fitted curve in the direction sought with a large enough effect; inconclusive = small, poorly fitted or top-dose-only effect, or another doubt; inactive = no such curve, though single readings can be large; an effect the other way counts as inactive or inconclusive. Potency is the fitted concentration of half-maximal effect.
SMILES,aSyn rescue,Abeta rescue,Mito fusion yeast,FUS yeast rescue,TDP43 rescue
Cc1cc(C)n2nc(SCc3c(F)cccc3Cl)nc2n1,-3%,i,1%,i,?
Cc1ccc(Cl)cc1N1CCN(S(=O)(=O)c2ccc3c(c2)NC(=O)C(C)C(=O)N3)CC1 (stereo not given),-1%,i,0%,i,-8%
COc1ccc(S(=O)(=O)N2C[C@@H](O)COC[C@@H]3O[C@H](CC(=O)NCCCN4CCOCC4)CC[C@H]32)cc1,2%,i,nt,i,12%
O=C(NCc1ccccc1)C1Cc2c(-c3ccc(Cl)cc3)ccnc2O1 (stereo not given),?,i,nt,i,20µM*
O=C(Nc1ccccc1)/C(=C/c1ccccc1)c1ccccc1,-6%,i,1%,i,13µM*
Cc1cc(-n2c(C)cc(C(=S)N3CCOCC3)c2C)ccc1Br,-2%,i,29%,nt,20µM*
Cc1ccc2c(c1)N(C(=O)CCC(=O)NCCCN(C)Cc1ccccc1)CCO2,-1%,i,0%,i,4%
Cc1cccc(Nc2nc(-c3ccncc3)cs2)c1,11%,i,-1%,i,?
COc1cc2oc3ccc(C#Cc4ccc(N)cc4)cc3c(=O)c2cc1OC,4%,i,nt,i,5%
Cc1nn(C)c(C)c1NS(=O)(=O)c1ccc(Cl)s1,-6%,i,nt,i,4%
CCOc1ccc(CCNC(=O)C2CCN(Cc3nc(-c4ccc(OC)c(OC)c4)oc3C)CC2)cc1OCC,nt,i,nt,i,-1%
Cc1nc2scc(C)n2c(=O)c1S(=O)(=O)Nc1ccc(F)cc1,?,i,1%,i,29%
Cc1ccc2occ(-c3cc(-c4ccc(F)cc4)nc4c3COc3ccc(F)cc3-4)c(=O)c2c1,nt,i,nt,i,13%
CCN(CC)C(=O)CCCOc1ccc(Cl)cc1Cl,16%,i,2%,i,13µM*
Cc1cccc(N(C)c2nc3ccc(C)cc3n3cnnc23)c1,nt,i,nt,i,13µM*
COc1ccc2[nH]c3c(=O)n(CCCCC(=O)N4CCCC4)c(=S)[nH]c3c2c1,0%,i,1%,40µM*,-13%
CC1CCC(NC(=O)c2ccc(CS(=O)(=O)c3c(Cl)cccc3Cl)o2)CC1 (stereo not given),nt,i,nt,i,35µM*
Cc1ccc(Nc2n[nH]c(C)c2[N+](=O)[O-])cc1,-16%,i,9%,i,-14%
COc1ccc2c(c1)OC[C@H]1[C@H]2N2C(=O)c3cc(OC)ccc3NC(=O)[C@@]2(C)[C@H]1c1ccccc1,20%,i,-20%,i,5µM*
Cc1nc(N2CCCC2)ncc1C(=O)NCc1ccccc1Cl,nt,i,nt,i,35µM*
Cc1ccc(C)c(N2CCN(C(=O)c3ccc4c(Cl)c5c(nc4c3)CCCC5)CC2)c1,nt,i,nt,?,35µM*
Cc1ccc(C(=O)Oc2coc(CSc3ncccn3)cc2=O)cc1[N+](=O)[O-],nt,nt,nt,i,nt
Cc1ccc(C2(C)NC(=O)N(CC(=O)N3c4ccccc4NC(=O)CC3C)C2=O)cc1 (stereo not given),3.5µM*,i,0%,i,-5%
O=C(CCCC(=O)OCC(Cl)=C(Cl)Cl)Nc1ccc(F)cc1,10%,i,5%,i,16µM*
CCOC(=O)C12CC1/C(=N/O)c1ccccc1O2 (stereo not given),1%,nt,?,nt,nt
SMILES,aSyn rescue,Abeta rescue,Mito fusion yeast,FUS yeast rescue,TDP43 rescue
CN(C)CCNc1nc2sc3c(c2c(=O)n1CCc1ccccc1)CCCCC3,-9%,i,11%,i,17%
CCCOC(=O)c1ccc(NC(=O)c2cc(OC)c(OC)c(OC)c2Br)cc1,6%,i,5%,i,13µM*
COc1ccc(S(=O)(=O)N2CCC(C(N)=O)CC2)c2ccccc12,-13%,i[9.22 µM],5%,i,1%
Cc1nc2nc(SCc3ccccc3)nn2c(C)c1C,10%,i,10%,i,?
O=C(Nc1cc(C(=O)N2CCN(c3ccccc3)CC2)ccc1Cl)c1cccs1,-7%,i,nt,nt,13µM*
Cc1ccc(C)c(N2CCN(C(=O)CN3CCSc4ccccc43)CC2)c1,?,?,nt,i,25µM*
CCc1ccc(Nc2nc(N)nc(CSc3nc4ccccc4s3)n2)cc1,1%,?,-13%,i,25µM*!
CC1CCCCN1C(=S)Nc1ccc(S(=O)(=O)N2CCCCC2)cc1 (stereo not given),20%,i,nt,i,5%
CCc1ccc(CN2C(=O)c3ccccc3C2C(=O)NC2CCCCCC2)cc1 (stereo not given),nt,i,nt,i,22%
O=C(NC(=S)Nc1ccccc1N1CCCC1)c1cccs1,0%,11µM*,3%,i,?
COc1ccc(NC(=O)CNc2cc(C)ccc2C)cc1S(=O)(=O)N1CCOCC1,-8%,i,-1%,i,9%
COc1cc(OC)cc(C(=O)NCc2ccc3c(c2)CCN3C(=O)c2ccccc2)c1,nt,i,nt,?,-13%
O=[N+]([O-])c1ccc(/C=N/NC(=S)Nc2ccccc2F)o1,9%,i,0%,i,13µM*
CCOc1ccc(S(=O)(=O)NCc2cccnc2)cc1C(C)C,3%,i,-1%,i,0%
CCOc1ccc(N2C(=O)N(Cc3ccc(C)cc3C)c3ccccc3S2(=O)=O)cc1,nt,i,nt,i,21%[9.22 µM]
CC1(Cc2cccc(C#N)c2)C(=O)Nc2c(Cl)cccc21 (stereo not given),18µM*,i,nt,i,?
CCOCc1nnc(NC(=O)c2cc(Cl)ccc2OC)s1,11%,i,6%,i,13µM*
